Records with an inconclusive call do not appear. Activity calls are given as the source filed them. How the source made its calls, unless noted: active means hit-call score of the fitted dose curve at least 0.9, where 1 is the maximum; inactive means score below 0.9.
Key:
[1] = CCTE_Mundy_HCI_Cortical_Synap_Neur_Matur_NeuriteSpotCountPerNeuriteLength: CCTE's Synaptogenesis and Neurite Maturation Assay in rat cortical cells for Neurite Spot Count per Neurite Length, Mundy Lab (AID 2284210)
Outline: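 Synaptophysin spots per unit neurite length, measured by automated imaging of MAP2/synaptophysin/Hoechst-stained neurons. Cultures from rat cortex received chemical at DIV 7 with media change through DIV 12; glial growth arrested by AraC at DIV 5; DMSO baseline.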

[2] = CCTE_Mundy_HCI_Cortical_Synap_Neur_Matur_BPCount: CCTE's Synaptogenesis and Neurite Maturation Assay in rat cortical cells for Branch Point Count, Mundy Lab (AID 2284211)
Outline: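 HCI read-out of branch points from MAP2/synaptophysin/Hoechst immunofluorescence; rat cortical cultures, AraC DIV 5, dosing DIV 7, fixed DIV 12; fit in positive direction vs DMSO baseline.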

[3] = CCTE_Mundy_HCI_Cortical_NOG_NeuriteCount: CCTE's Neurite Outgrowth Assay in rat cortical cells for Neurite Count, Mundy Lab (AID 2284212);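 further: cells fixed about two days after chemical exposure began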
Outline: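 Rat cortical primary cells; compound added 2 h post-plating, 1/10 dilution of working solution. Anti-betaIII-tubulin/AF488 ICC; ArrayScan neurite count vs DMSO.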

[4] = CCTE_Mundy_HCI_Cortical_NOG_NeuriteLength: CCTE's Neurite Outgrowth Assay in rat cortical cells for Neurite Length, Mundy Lab (AID 2284213)
Outline: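 First, rat primary cortical cells were plated and, 2 h later, given test chemical as a 1/10 dilution. Finally, βIII-tubulin immunostaining enabled automated imaging of neurite length.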

[5] = CCTE_Mundy_HCI_Cortical_Synap_Neur_Matur_NeuriteLength: CCTE's Synaptogenesis and Neurite Maturation Assay in rat cortical cells for Neurite Length, Mundy Lab (AID 2284214)
Outline: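 Cultures of rat primary cortical cells received chemical at DIV 7 and were fixed at DIV 12, after glial arrest with AraC at DIV 5. Neurite length was measured by automated imaging of MAP2 immunofluorescence.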

[6] = CCTE_Mundy_HCI_Cortical_Synap_Neur_Matur_NeuriteSpotCountPerNeuron: CCTE's Synaptogenesis and Neurite Maturation Assay in rat cortical cells for Neurite Spot Count per Neuron Count, Mundy Lab (AID 2284215)
Outline: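 Developing rat cortical neurons, with glia suppressed by AraC, are exposed to chemicals from DIV 7 to DIV 12. Automated fluorescence imaging of MAP2-labelled neurites and synaptophysin puncta yields a count per neuron, normalised against DMSO wells.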

[7] = CCTE_Mundy_HCI_Cortical_Synap_Neur_Matur_SynapseCount: CCTE's Synaptogenesis and Neurite Maturation Assay in rat cortical cells for Synapse Count, Mundy Lab (AID 2284218)
Outline: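 Cells were plated, allowed 2 hr to attach, treated with AraC at DIV 5, then exposed to chemicals from DIV 7 until DIV 12. After fixation and MAP2/synaptophysin immunolabelling, synapses per neuron were quantified by automated imaging against DMSO.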

[8] = CCTE_Mundy_HCI_hN2_NOG_NeuriteCount: CCTE's Neurite Outgrowth Assay in human hN2 cells for Neurite Count, Mundy Lab (AID 2284219; active means hit-call score of the fitted dose curve at least 0.9, where 1 is the maximum)
Outline: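 In this morphology assay, hNP1-derived neurons received test chemical 2 h post-plating and were fixed two days later in warm paraformaldehyde/sucrose containing Hoechst 33342. Neurites, labelled by rabbit anti-βIII-tubulin (1:800) and Alexa Fluor-488 (1:500), were counted automatically.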

[9] = CCTE_Mundy_HCI_hN2_NOG_NeuriteLength: CCTE's Neurite Outgrowth Assay in human hN2 cells for Neurite Length, Mundy Lab (AID 2284220; active means hit-call score of the fitted dose curve at least 0.9, where 1 is the maximum)
Outline: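 Plate hNP1-derived neurons, then add chemical 2 h later as a 1/10 dilution. Stain with anti-βIII-tubulin then Alexa Fluor-488 secondary, and image automatically to measure neurite length.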

[10] = CCTE_Mundy_HCI_hN2_NOG_NeuronCount: CCTE's Neurite Outgrowth Assay in human hN2 cells for Neuron Count, Mundy Lab (AID 2284221; active means hit-call score of the fitted dose curve at least 0.9, where 1 is the maximum)
Outline: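 Read-out is the number of betaIII-tubulin-positive neurons imaged by automated high-content analysis, with DMSO as negative control.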

[11] = CCTE_Mundy_HCI_Cortical_Synap_Neur_Matur_NeuriteCount: CCTE's Synaptogenesis and Neurite Maturation Assay in rat cortical cells for Neurite Count, Mundy Lab (AID 2284222);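 further: exposure from day 7 to day 12 in vitro with readout at day 12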
Outline: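 Rat primary cortical cells; AraC added at DIV 5, chemicals dosed with media change at DIV 7 through DIV 12. MAP2/synaptophysin/Hoechst immunostaining, high-content imaging of neurite number; fitted relative to DMSO.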

[12] = CCTE_Mundy_HCI_Cortical_Synap_Neur_Matur_CellBodySpotCount: CCTE's Synaptogenesis and Neurite Maturation Assay in rat cortical cells for Cell Body Spot Count, Mundy Lab (AID 2284223)
Outline: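 Chemicals were applied to AraC-treated rat primary cortical cells at DIV 7 and measured at DIV 12. Fixed cells were labelled for MAP2, synaptophysin and nuclei, and high-content imaging gave cell body synaptophysin spot counts per neuron relative to DMSO.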

[13] = CCTE_Mundy_HCI_Cortical_NOG_BPCount: CCTE's Neurite Outgrowth Assay in rat cortical cells for Branch Point Count, Mundy Lab (AID 2284237)
Outline: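 Measured 50.33 h after dosing, this morphology endpoint uses rat primary cortical cultures labelled for betaIII-tubulin. Branch points are quantified by high-content imaging, with DMSO as negative control and baseline.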

[14] = CCTE_Mundy_HCI_hNP1_Casp3_7: CCTE's Caspase-Glo 3/7 Assay in human neuroprogenitor cells for Apoptosis, Mundy Lab (AID 2284240)
Outline: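 Apoptosis is scored by activated caspase-3/7 luminescence in WA09-derived neural progenitor cells, measured 26.5 h after chemical dosing. Values represent gain of signal relative to DMSO vehicle.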

[15] = CCTE_Mundy_HCI_hNP1_CellTiter: CCTE's Cell Titer-Glo 2 Assay in human neuroprogenitor cells for Viability, Mundy Lab (AID 2284241; active means hit-call score of the fitted dose curve at least 0.9, where 1 is the maximum)
Outline: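 Human neural progenitor cells (hNP1, WA09-derived) were plated on poly-L-ornithine/laminin and grown 40 to 44 hours at 37 °C, 5% CO2 before chemical addition. Twenty-four hours later, ATP was measured by CellTiter-Glo luminescence; loss of signal versus DMSO indicates reduced viability.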

[16] = CCTE_Mundy_HCI_Cortical_Synap_Neur_Matur_NeuronCount: CCTE's Synaptogenesis and Neurite Maturation Assay in rat cortical cells for Neuron Count, Mundy Lab (AID 2284242; active means hit-call score of the fitted dose curve at least 0.9, where 1 is the maximum)
Outline: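 Cortical cells from rat are plated, treated with AraC at DIV 5, and exposed to test chemicals with a media change at DIV 7. At DIV 12 they are fixed and immunostained (MAP2, synaptophysin), and imaged neuron counts are compared against DMSO controls.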

[17] = IUF_NPC2c_oligodendrocyte_migration_120hr: Leibniz Research Institute for Environmental Medicine (IUF) 120-hour Neural Progenitor Cell Migration Assay for Oligodendrocyte Migration (NPC2c) (AID 2284297);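 further: O4-positive oligodendrocyte migration distance divided by radial glia migration distance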
Outline: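 Using fetal brain neural progenitor spheres differentiating in N2 medium at 37C, compounds were present for 120 h. Oligodendrocyte migration distance, normalized to radial glia migration, was measured from imaged O4 staining.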

[18] = IUF_NPC2a_radial_glia_migration_120hr: Leibniz Research Institute for Environmental Medicine (IUF) 120-hour Neural Progenitor Cell Migration Assay for Radial Glia Migration (NPC2a) (AID 2284298)
Outline: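 Exposure of 0.3 mm primary hNPC spheres runs day 0 to 120 h with a half-volume medium change at day 3. Fixed cells get Hoechst staining; high-content analysis of nuclear positions yields radial glia migration distance per well, compared against DMSO controls.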

[19] = IUF_NPC2a_radial_glia_migration_72hr: Leibniz Research Institute for Environmental Medicine (IUF) 72-hour Neural Progenitor Cell Migration Assay for Radial Glia Migration (NPC2a) (AID 2284299)
Outline: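 Single 0.3 mm neurospheres were plated per well in N2 differentiation medium and exposed from the start of differentiation. After 72 hours, brightfield images were taken and radial glia migration from the sphere core edge was measured manually in four directions, averaged per well.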

[20] = IUF_NPC2b_neuronal_migration_120hr: Leibniz Research Institute for Environmental Medicine (IUF) 120-hour Neural Progenitor Cell Migration Assay for Neuron Migration (NPC2b) (AID 2284300)
Outline: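 Fetal human NPC spheres migrate on PDL/laminin during 120 h compound treatment; neuronal migration distance, glia-normalized, scored versus DMSO control.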

[21] = IUF_NPC3_neuronal_differentiation_120hr: Leibniz Research Institute for Environmental Medicine (IUF) 120-hour Neuronal Differentiation Assay (NPC3) (AID 2284301)
Outline: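 Value is percent TUBB3-positive neurons among Hoechst-stained nuclei in the migration area, scored by trained CNN after 120 h differentiation. Primary hNPC spheres on poly-D-lysine/laminin, N2 medium, continuous dosing from day 0, half-refeed day 3; DMSO reference.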

[22] = IUF_NPC4_neurite_length_120hr: Leibniz Research Institute for Environmental Medicine (IUF) 120-hour Neuronal Morphology Assay for Neurite Length (NPC4) (AID 2284302)
Outline: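 Neurite length, the mean in um across TUBB3-stained neurons, is derived by skeletonization of high-content images after 120 h differentiation. Compound exposure, 7 concentrations plus solvent control, ran from plating of hNPC spheres on poly-D-lysine/laminin, with medium half-replaced on day 3.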

[23] = IUF_NPC5_oligodendrocyte_differentiation_120hr: Leibniz Research Institute for Environmental Medicine (IUF) 120-hour Oligodendrocyte Differentiation Assay (NPC5) (AID 2284304; active means hit-call score of the fitted dose curve at least 0.9, where 1 is the maximum;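 further: primary human fetal neural progenitor spheres plated to migrate and differentiate; share of O4-positive cells among Hoechst nuclei found by CNN image analysis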)
Outline: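 After plating on poly-D-lysine/laminin, fetal-derived hNPC spheres differentiated for 120 h at 37C in compound-containing N2 medium, refreshed by half on day 3. O4 immunostaining over Hoechst nuclei in the migration zone gave oligodendrocyte percentage relative to DMSO.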

[24] = IUF_NPC2-5_cytotoxicity_72hr: Cytotoxicity Assessment at 72 hours in the Leibniz Research Institute for Environmental Medicine (IUF) Neural Progenitor Cell Migration and Differentiation Assay for Cytotoxicity (NPC2-5) (AID 2284306; active means hit-call score of the fitted dose curve at least 0.9, where 1 is the maximum;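 further: LDH release into supernatant measured by resorufin fluorescence marking membrane damage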)
Outline: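 Membrane-integrity cytotoxicity at 72 h, read as LDH-driven resorufin fluorescence in supernatant. hNPC spheres from fetal cortex differentiate on coated plates in N2 medium, 37C, 5% CO2; seven serial compound concentrations plus solvent control (DMSO ≤0.1%).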

[25] = IUF_NPC2-5_cytotoxicity_120hr: Cytotoxicity Assessment at 120 hours in the Leibniz Research Institute for Environmental Medicine (IUF) Neural Progenitor Cell Migration and Differentiation Assay (NPC2-5) (AID 2284307; active means hit-call score of the fitted dose curve at least 0.9, where 1 is the maximum)
Outline: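 Membrane-integrity loss is quantified by LDH in supernatant after five days of exposure of migrating, differentiating human fetal NPC spheres; seven serially diluted concentrations are tested with DMSO kept at or below 0.1%.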

[26] = IUF_NPC2-5_cell_number_120hr: Cell Number Assessment at 120 hours in the Leibniz Research Institute for Environmental Medicine (IUF) Neural Progenitor Cell Migration and Differentiation Assay (NPC2-5) (AID 2284308);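 further: count of Hoechst-stained nuclei in migration zone around plated human neural progenitor spheres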
Outline: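 Seven-point serial dilutions plus solvent control were applied to plated 0.3 mm hNPC spheres at differentiation start, with medium half-replaced at day 3. Nuclei positive for Hoechst in the migration zone were enumerated at 120 h.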

[27] = IUF_NPC2-5_viability_120hr: Viability Assessment at 120 hours in the Leibniz Research Institute for Environmental Medicine (IUF) Neural Progenitor Cell Migration and Differentiation Assay (NPC2-5) (AID 2284312)
Outline: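 Alamar blue resorufin fluorescence read after 5 days of differentiation, with compound present from day 0 and replenished at day 3. Primary hNPC spheres on laminin-coated plates, 37C; seven concentrations plus solvent control, fitted against DMSO.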

[28] = IUF_NPC1_cytotoxicity_72hr: Cytotoxicity Assessment at 72 hours in the Leibniz Research Institute for Environmental Medicine (IUF) Neural Progenitor Cell Proliferation Assay (NPC1) (AID 2284332; active means hit-call score of the fitted dose curve at least 0.9, where 1 is the maximum;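 further: rising LDH signal means more cytotoxicity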)
Outline: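 Membrane-integrity loss is scored from LDH released into the medium, detected as resorufin fluorescence, with activity fitted upward relative to baseline. Test material stays on human fetal-derived progenitor spheres for 72 h.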

Measured: outcome

C[C@H](CS)C(=O)N1CCC[C@H]1C(=O)O
inactive: all assays above

Source: PubChem BioAssay (EPA / NIEHS)
